This note sets out measurements from the supplement of paper PMC10849652.

The full data set covers some 8,800 targets. This sample favours those with a hit. About 0.5% of all pairs of compound and target were hits. Unmarked numbers belong to inactive results.

Common to all, as to assay: log2 fold change, soluble protein after heating vs DMSO (PISA); higher = thermal stabilisation; K562 lysate, 10 uM; active = over 0.2 and 3.5 SD of the protein, either way, in both replicates (recomputed)
Compound in assay [1]: C#Cc1cccc(Nc2ncnc3cc(OCCOC)c(OCCOC)cc23)c1 [erlotinib]
Put shortly: (§1)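 Soluble protein was defined as the supernatant remaining after 21,000xg for 90 min, following pooling of heated aliquots and adjustment to 0.5% NP-40 at 4°C. Before that, crude K562 extract at 1 mg/mL protein in PBS pH 7.4 with 1 mM MgCl2 was treated with 10 μM compound for 30 min and heated for 3 min across 48°C-58°C. Quantification used TMTpro 16plex LC-MS/MS with channel sums equalised, and values are log-two fold changes in thermal stability relative to solvent controls from duplicates.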

Compound in assay [2]: C1=CC(=CC=C1C2=NC3=C(N2)C=C(C=C3)C(=O)N)OC4=CC=C(C=C4)Cl
Put shortly:
as §1

Compound in assay [3]: C1=CC2=NC=CN=C2C=C1/C=C/3\C(=O)NC(=O)S3
Summed up: as §1

Compound in assay [4]: C1=CC=C(C=C1)C2=NC(=C(N2)C3=CC=NC=C3)C4=CC(=C(C=C4)Cl)O
Put shortly:
as §1

Compound in assay [5]: C1CCN(C1)C(=O)NC2=CC=CC(=C2)NC3=NC=C(C(=N3)NCCC4=CN=CN4)Br
Put shortly: as §1

Compound in assay [6]: C1CN(CCC1(CC2=CC=C(C=C2)Cl)N)C3=NC=NC4=C3C=CN4
Summed up:
as §1

Compound in assay [7]: C1COCCN1CCN2C3=CC=CC=C3N=C2NC(=O)C4=CC(=CC=C4)[N+](=O)[O-] [IRAK-1-4 Inhibitor I]
Put shortly: as §1

Compound in assay [8]: C/C(=N\NC(=O)C1=CC(=CC=C1)S(=O)(=O)N2CCOCC2)/C3=C(C=CC(=C3)Cl)O
Put shortly: as §1

Compound in assay [9]: C1=CC2=C(C=CC(=C2)/C=C\3/C(=O)NC(=NCC4=CC=CS4)S3)N=C1
Summed up: as §1

Compound in assay [10]: C1=CC=C2C(=C1)C3=NNC4=CC=CC(=C43)C2=O
Summed up: as §1

Sequence of UniProt P26378 (P26378 whole entry, looked up): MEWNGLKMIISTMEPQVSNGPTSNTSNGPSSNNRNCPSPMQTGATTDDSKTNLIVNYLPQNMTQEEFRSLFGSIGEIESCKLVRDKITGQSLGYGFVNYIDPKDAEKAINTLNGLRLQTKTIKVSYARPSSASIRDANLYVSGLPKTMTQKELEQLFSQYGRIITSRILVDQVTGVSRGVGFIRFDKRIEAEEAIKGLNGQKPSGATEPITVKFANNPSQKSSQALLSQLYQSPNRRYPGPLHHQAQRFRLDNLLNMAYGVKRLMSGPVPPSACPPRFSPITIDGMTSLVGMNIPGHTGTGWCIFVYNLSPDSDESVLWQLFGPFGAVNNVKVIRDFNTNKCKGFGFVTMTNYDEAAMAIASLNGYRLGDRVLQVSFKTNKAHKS
Sequence of UniProt Q8TF64 (Q8TF64 whole entry, looked up): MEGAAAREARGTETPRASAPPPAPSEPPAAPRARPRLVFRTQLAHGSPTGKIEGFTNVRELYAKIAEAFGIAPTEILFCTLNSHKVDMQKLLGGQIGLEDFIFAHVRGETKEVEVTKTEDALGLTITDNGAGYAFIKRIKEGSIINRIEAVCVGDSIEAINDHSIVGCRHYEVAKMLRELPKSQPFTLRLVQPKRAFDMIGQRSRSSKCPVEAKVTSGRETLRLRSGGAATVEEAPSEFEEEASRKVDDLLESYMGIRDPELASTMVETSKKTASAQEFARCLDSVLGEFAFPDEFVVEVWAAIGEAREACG
Sequence of UniProt Q9H8W3 (Q9H8W3 whole entry, looked up): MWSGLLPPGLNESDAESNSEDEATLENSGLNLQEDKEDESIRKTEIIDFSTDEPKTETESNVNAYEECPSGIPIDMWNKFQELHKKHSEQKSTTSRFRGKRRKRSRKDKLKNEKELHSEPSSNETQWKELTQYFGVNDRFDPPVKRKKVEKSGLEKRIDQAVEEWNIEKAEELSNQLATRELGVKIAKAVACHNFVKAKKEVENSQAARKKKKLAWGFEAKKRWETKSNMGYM
Sequence of UniProt P02774 (P02774 whole entry, looked up): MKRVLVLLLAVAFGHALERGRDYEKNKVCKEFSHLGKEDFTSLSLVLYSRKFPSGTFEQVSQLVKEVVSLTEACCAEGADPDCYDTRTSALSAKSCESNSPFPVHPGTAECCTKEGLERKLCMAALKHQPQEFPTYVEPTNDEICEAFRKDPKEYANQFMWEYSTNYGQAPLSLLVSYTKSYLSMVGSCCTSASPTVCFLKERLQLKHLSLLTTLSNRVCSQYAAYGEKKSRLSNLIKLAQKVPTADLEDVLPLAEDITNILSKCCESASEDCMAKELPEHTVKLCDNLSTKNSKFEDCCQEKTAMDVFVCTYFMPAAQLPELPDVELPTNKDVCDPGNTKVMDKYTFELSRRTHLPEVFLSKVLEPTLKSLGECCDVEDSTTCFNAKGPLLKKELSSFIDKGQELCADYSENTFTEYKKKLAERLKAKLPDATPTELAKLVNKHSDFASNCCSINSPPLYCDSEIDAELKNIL
Sequence of UniProt Q96PZ2 (Q96PZ2 whole entry, looked up): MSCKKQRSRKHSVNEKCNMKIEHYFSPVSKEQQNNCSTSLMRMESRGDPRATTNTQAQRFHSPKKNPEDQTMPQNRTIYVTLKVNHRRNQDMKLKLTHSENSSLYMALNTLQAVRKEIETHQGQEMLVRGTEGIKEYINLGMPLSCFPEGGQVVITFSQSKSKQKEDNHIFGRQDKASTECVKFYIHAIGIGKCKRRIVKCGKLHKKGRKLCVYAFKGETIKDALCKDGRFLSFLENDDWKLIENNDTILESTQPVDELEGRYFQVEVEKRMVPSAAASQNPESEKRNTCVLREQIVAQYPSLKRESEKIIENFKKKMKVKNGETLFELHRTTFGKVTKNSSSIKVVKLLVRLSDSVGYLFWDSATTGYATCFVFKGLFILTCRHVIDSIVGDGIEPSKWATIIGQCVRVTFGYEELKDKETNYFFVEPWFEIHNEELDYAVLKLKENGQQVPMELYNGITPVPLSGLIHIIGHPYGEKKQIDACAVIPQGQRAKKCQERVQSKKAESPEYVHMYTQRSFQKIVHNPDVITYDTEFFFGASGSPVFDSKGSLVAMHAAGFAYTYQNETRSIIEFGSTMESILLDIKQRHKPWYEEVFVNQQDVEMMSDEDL
Sequence of UniProt Q5HYJ3 (Q5HYJ3 whole entry, looked up): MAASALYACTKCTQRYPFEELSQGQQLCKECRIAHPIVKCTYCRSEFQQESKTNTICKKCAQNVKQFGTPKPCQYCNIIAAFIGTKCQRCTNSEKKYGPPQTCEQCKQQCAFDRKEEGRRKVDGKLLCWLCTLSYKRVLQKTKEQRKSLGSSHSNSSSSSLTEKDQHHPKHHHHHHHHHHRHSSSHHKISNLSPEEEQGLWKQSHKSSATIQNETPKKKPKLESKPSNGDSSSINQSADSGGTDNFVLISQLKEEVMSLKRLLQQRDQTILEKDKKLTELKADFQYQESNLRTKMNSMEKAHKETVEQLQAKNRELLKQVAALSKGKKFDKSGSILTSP
Sequence of UniProt O95718 (O95718 whole entry, looked up): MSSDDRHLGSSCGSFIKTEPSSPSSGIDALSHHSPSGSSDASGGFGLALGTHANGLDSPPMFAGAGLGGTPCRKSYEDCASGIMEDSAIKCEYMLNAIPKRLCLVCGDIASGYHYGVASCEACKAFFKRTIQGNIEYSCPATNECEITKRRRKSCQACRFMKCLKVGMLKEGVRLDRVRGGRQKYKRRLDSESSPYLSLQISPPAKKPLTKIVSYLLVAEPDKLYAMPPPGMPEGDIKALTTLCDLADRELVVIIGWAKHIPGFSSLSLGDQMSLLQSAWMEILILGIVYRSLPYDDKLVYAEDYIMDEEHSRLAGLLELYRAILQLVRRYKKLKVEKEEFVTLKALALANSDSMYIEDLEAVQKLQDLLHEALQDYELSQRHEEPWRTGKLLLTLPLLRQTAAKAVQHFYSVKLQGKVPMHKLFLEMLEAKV
Sequence of UniProt Q9Y2H6 (Q9Y2H6 whole entry, looked up): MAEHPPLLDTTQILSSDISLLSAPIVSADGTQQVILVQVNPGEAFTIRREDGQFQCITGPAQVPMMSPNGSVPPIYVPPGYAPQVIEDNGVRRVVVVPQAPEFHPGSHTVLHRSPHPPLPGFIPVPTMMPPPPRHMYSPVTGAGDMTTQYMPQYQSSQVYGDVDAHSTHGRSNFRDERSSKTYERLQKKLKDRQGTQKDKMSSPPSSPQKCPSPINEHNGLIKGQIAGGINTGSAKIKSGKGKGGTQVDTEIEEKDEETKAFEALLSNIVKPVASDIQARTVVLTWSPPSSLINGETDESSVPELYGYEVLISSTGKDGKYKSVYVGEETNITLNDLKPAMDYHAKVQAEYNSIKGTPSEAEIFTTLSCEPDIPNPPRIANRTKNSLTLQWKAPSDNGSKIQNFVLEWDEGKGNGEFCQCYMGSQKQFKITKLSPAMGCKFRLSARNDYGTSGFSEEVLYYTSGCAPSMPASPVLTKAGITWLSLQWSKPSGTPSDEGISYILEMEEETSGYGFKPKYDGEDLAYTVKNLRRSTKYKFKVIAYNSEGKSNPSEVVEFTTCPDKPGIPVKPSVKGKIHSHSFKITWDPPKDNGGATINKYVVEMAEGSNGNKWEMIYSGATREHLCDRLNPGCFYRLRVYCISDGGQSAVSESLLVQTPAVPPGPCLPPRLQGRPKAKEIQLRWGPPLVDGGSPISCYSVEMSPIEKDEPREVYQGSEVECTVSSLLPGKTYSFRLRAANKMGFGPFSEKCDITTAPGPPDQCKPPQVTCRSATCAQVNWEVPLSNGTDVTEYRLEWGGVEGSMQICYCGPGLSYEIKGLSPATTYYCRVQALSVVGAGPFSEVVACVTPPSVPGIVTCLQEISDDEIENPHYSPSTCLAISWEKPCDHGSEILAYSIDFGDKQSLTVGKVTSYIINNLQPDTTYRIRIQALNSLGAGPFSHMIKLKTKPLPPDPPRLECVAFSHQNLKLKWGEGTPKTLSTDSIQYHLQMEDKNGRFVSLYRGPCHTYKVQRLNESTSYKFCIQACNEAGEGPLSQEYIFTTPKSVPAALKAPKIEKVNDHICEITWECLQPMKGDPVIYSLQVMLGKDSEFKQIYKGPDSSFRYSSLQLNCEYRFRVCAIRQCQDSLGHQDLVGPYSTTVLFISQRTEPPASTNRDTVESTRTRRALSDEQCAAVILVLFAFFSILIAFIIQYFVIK
Sequence of UniProt P58012 (P58012 whole entry, looked up): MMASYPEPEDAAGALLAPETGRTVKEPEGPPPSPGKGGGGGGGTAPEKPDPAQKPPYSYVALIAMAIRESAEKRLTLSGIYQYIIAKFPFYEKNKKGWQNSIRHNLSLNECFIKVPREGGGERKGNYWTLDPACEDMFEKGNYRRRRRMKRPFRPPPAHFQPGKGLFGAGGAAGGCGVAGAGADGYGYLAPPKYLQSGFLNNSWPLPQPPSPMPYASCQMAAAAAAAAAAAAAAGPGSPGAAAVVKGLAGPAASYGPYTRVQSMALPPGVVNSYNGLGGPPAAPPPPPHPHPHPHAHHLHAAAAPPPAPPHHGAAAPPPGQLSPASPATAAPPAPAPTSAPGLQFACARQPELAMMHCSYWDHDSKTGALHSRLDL
Sequence of UniProt Q9Y6B2 (Q9Y6B2 whole entry, looked up): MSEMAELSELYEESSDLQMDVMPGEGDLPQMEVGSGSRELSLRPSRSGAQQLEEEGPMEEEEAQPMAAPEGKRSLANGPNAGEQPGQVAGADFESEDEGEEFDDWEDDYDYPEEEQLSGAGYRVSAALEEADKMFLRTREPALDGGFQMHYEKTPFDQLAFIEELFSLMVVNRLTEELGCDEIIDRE
Sequence of UniProt Q9UET6 (Q9UET6 whole entry, looked up): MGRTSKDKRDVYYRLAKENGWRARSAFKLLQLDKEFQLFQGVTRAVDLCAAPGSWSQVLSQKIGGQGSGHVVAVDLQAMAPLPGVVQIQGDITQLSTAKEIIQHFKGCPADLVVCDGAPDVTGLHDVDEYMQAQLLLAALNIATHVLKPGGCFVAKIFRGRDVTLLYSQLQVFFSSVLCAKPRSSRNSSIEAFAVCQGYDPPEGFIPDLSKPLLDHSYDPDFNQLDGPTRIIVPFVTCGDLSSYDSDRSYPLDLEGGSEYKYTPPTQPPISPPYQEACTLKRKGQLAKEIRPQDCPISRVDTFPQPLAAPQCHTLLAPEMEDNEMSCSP

In the case of FOXJ2 (UniProt Q9P0K8), the log2 fold change in assay [1] is 0.102; in [2] it was 0.056; in assay [3] it was 0.139; in [4], 0.026; in assay [5], 0.138; in [6] it was -0.036. The log2 fold change in assay [7] was -0.03.

In the case of EEF1AKNMT (UniProt Q8N6R0), the log2 fold change in assay [1] was 0.048; in assay [8], 0.029; in assay [2], -0.02; in [9], -0.039; in [3], 0.005; in assay [4], 0. The log2 fold change in assay [10] is -0.065; in assay [5] it was 0.011; in [6], 0.053; in assay [7], -0.015.

Consider DUSP22 isoform 2 (UniProt Q9NRW4), for which the log2 fold change in [1] is -0.016; in assay [8] it was 0.157; in [2], 0.007; in assay [9], 0.075; in assay [3], 0.051; in [4], 0.035. Besides, the log2 fold change in assay [10] is 0.143; in assay [7] it was -0.028.

For the target EPB41 isoform 4 (UniProt P11171), the log2 fold change in assay [1] was -0.128; in assay [2], -0.054; in assay [4], -0.012; in [7] it was 0.002.

On to FAM76B (UniProt Q5HYJ3), for which the log2 fold change in assay [1] was -0.027; in assay [8] it was -0.35; in [2], -0.016; in assay [9], -0.137; in assay [4] it was -0.053; in assay [10], 0.046. Also, the log2 fold change was -0.019 in assay [5], 0.061 in [6] and -0.008 in assay [7].

Turning to FTSJ1 isoform 2 (UniProt Q9UET6), the log2 fold change was -0.149 in assay [8]; 0.055 in assay [9]; -0.039 in assay [10]; 0.051 in [5]; 0.059 in assay [6].

On to GIPC3 (UniProt Q8TF64), for which the log2 fold change in [1] is -0.049; in [2], 0.091; in assay [3], -0.025; in assay [4], 0.063; in [5] it was 0.008; in assay [6] it was 0.139. Besides, in [7], the log2 fold change was 0.101.

For the target FOXL2 (UniProt P58012), the log2 fold change in assay [1] is 0.274; in assay [2], -0.129; in assay [3], -0.006; in assay [4] it was -0.085; in assay [5] it was -0.024; in [6], 0.187. In addition, the log2 fold change in assay [7] was 0.026.

For EID1 (UniProt Q9Y6B2), the log2 fold change was 0.089 in assay [1]; -0.172 in assay [2]; 0.096 in assay [4]; 0.064 in [5]; 0.091 in assay [6]; 0.044 in assay [7].

Turning to FAM204A (UniProt Q9H8W3), the log2 fold change in assay [1] is -0.021; in [8], -0.018; in assay [2], -0.014; in [9], 0.11; in assay [4], 0.018; in assay [10], -0.008. For the same target, the log2 fold change in assay [7] was 0.01.

Consider GCA (UniProt P28676), for which the figures for the log2 fold change in assay [1] and in [2] were -0.115 and -0.037, respectively.

Turning to FNDC3A (UniProt Q9Y2H6), the log2 fold change in assay [1] was 0.198; in assay [2], 0.024; in [4], -0.112; in assay [7], 0.04.

Take EXO5 (UniProt Q9H790): the log2 fold change in assay [1] was 0.279; in assay [2], 0.012; in [3], -0.226; in [4], 0.085; in assay [7], -0.028.

With EPS8L2 (UniProt Q9H6S3), the log2 fold change in assay [1] is 0.082; in assay [2], 0.009; in assay [3] it was 0.037; in assay [4], 0.133; in assay [5], -0.108; in assay [6], 0.055. Also, the log2 fold change in assay [7] is -0.086.

Consider FAM111A (UniProt Q96PZ2), for which the log2 fold change in [1] is -0.025; in [8] it was -0.04; in [2], -0.01; in assay [9], 0.002; in assay [4], -0.088; in assay [10] it was -0.088. Also, the log2 fold change in [5] was 0.046; in assay [6] it was 0.022; in [7] it was -0.088.

Consider GC isoform 3 (UniProt P02774), for which the log2 fold change in assay [8] is 0.039; in [9], -0.019; in assay [4], -0.199; in [10] it was 0.012; in assay [5] it was 0.051; in assay [6], 0.055. Further, in assay [7], the log2 fold change is 0.15.

With ELAVL4 (UniProt P26378), the log2 fold change is 0.073 in assay [1]; 0.047 in [8]; -0.063 in assay [2]; -0.047 in [9]; 0.015 in assay [4]; 0.002 in [10]. Also, the log2 fold change is 0.029 in assay [5], 0.036 in assay [6] and -0.012 in assay [7].

Turning to GAPVD1 (UniProt Q14C86), the log2 fold change in assay [3] was -0.016.

For DTL (UniProt Q9NZJ0), the log2 fold change is 0.106 in [1]; -0.053 in assay [8]; 0.012 in assay [2]; 0.067 in assay [9]; -0.029 in assay [3]; -0.002 in assay [4]. In addition, the log2 fold change in assay [10] is -0.072; in [7] it was 0.006.

For the target ESRRB isoform 1 (UniProt O95718), the log2 fold change was 0.1 in assay [1]; -0.783 (active) in assay [2]; -0.021 in assay [3]; 0.016 in assay [4]; 0.236 in assay [7].

On to EPN2 (UniProt I3L356), for which the log2 fold change in [3] was -0.143.

For GART (UniProt C9JZG2), the log2 fold change in assay [3] is 0.092; in assay [4], 0.007; in assay [5], -0.025; in [6] it was -0.011; in assay [7], 0.078.

In the case of ERG28 (UniProt Q9UKR5), the log2 fold change is -0.015 in [3], 0.072 in [5] and -0.066 in [6].

FTL (UniProt P02792): the log2 fold change in assay [1] is -0.14; in [8] it was -0.599; in assay [2], -0.077; in [9] it was -0.027; in assay [3], -0.006; in [4], 0.11. For the same target, the log2 fold change in [10] is 0.012; in assay [5], -0.063; in [6], -0.034; in [7], 0.169.
